In all, about 18,000 sequences were measured (“TetR repression strength (sort-seq, GFP reporter)”: median about 0.23, highest 2% from about 0.68 on). For the sample, the highest values were picked, then their nearest neighbours and some sequences at random.

Chain of TetR (class B, Tn10) (P04483 whole entry): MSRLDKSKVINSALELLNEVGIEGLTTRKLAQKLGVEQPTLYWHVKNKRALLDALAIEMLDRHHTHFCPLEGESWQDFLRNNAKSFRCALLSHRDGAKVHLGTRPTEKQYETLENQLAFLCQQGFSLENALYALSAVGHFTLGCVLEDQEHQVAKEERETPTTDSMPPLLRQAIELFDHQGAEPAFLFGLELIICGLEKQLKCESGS

This assay deals with TetR (class B, Tn10) (UniProt P04483). Nature of the assay: TetR repression strength (sort-seq, GFP reporter) (relative to tetO2 = 1); higher = stronger repression. The conditions noted are these: E. coli. The procedure, abridged:
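In LB with 50 µg/mL chloramphenicol, E. coli SIG10-MAX holding a low-copy library with eight randomized operator positions between a constitutive promoter and sfGFP, plus constitutive TetR, grew for 5 h at 37 °C. FACS then sorted 10^6 cells into 13 fluorescence bins for Illumina sequencing of each bin. Repression strength equals the top bin index plus one less the read-weighted mean bin, normalized to the unaltered operator. Values from three independent transformations were averaged when reads were ≥30 in every replicate and the CV was ≤0.5.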
TCCCGCGGAGTTTATGAGA showed a TetR repression strength of 0.184.

TCCCGGAAAGTCACAGAGA registered a TetR repression strength of 0.108.

The sequence TCCCGACTAGTTCGCGAGA registered a TetR repression strength of 0.367.

TCCCCATCAGTTCCTGAGA came in with a TetR repression strength of 0.721.

TCCCCCATAGTCGACGAGA: the TetR repression strength was 0.825.

The sequence TCCCGCTAAGTAAGTGAGA came in with a TetR repression strength of 0.00864.

Consider TCCCGGTGAGTGCGAGAGA, for which the TetR repression strength amounted to 0.189.

Sequence TCCCTATCAGTTATTGAGA gave a TetR repression strength of 0.504.

Sequence TCCCATTCAGTCTTTGAGA displayed a TetR repression strength of 0.228.

Consider TCCCTCAGAGTGCTGGAGA, for which the TetR repression strength came to 0.475.

The sequence TCCCGTCCAGTGTGTGAGA had a TetR repression strength of 0.22.

Turning to TCCCAGTCAGTGATCGAGA, the TetR repression strength was determined as 0.322.

For the sequence TCCCGTTGAGTGTTGGAGA, the TetR repression strength came out at 1.1.

On to TCCCCTCGAGTGTGTGAGA, for which the TetR repression strength came out at 0.125.

Sequence TCCCTGAAAGTGACGGAGA registered a TetR repression strength of 0.506.

TCCCCAGAAGTGATTGAGA showed a TetR repression strength of 1.1.

Turning to TCCCGGGTAGTCGAGGAGA, the TetR repression strength stood at 0.313.

Sequence TCCCTTCTAGTTCTGGAGA yielded a TetR repression strength of 0.402.

In turn, TCCCTTTGAGTAAGTGAGA had a TetR repression strength of 1.15.

TCCCGCCAAGTCCGGGAGA: the TetR repression strength worked out at 0.21.

For the sequence TCCCGACCAGTATGCGAGA, the TetR repression strength turned out to be 0.0346.

As to TCCCACCAAGTGAGGGAGA, the TetR repression strength is 0.324.

Sequence TCCCGATAAGTCGTCGAGA had a TetR repression strength of 0.0276.

Consider TCCCTATCAGTTACCGAGA, for which the TetR repression strength came to 0.663.

In the case of TCCCTATCAGTGCCGGAGA, the TetR repression strength stood at 1.06.

As for TCCCGTCAAGTACCCGAGA, the TetR repression strength amounted to 0.325.

TCCCTGAAAGTCTGCGAGA registered a TetR repression strength of 0.134.

On to TCCCAGAGAGTAGACGAGA, for which the TetR repression strength came to 0.217.

Consider TCCCTGGCAGTGTGTGAGA, for which the TetR repression strength came to 0.164.

In the case of TCCCCAGCAGTTTAGGAGA, the TetR repression strength came to 0.207.

For TCCCTATCAGTCCTCGAGA, the TetR repression strength was 0.747.

TCCCATAAAGTGACGGAGA came in with a TetR repression strength of 0.305.

Regarding TCCCAGGAAGTCGTTGAGA, the TetR repression strength came out at 0.

Sequence TCCCTGGGAGTTATAGAGA came in with a TetR repression strength of 0.354.

The sequence TCCCTTACAGTTCCAGAGA gave a TetR repression strength of 0.363.

In turn, TCCCGGTAAGTGAAAGAGA displayed a TetR repression strength of 0.684.

On to TCCCTGACAGTCGGTGAGA, for which the TetR repression strength turned out to be 0.106.

In turn, TCCCGACTAGTTAGTGAGA showed a TetR repression strength of 0.25.

Sequence TCCCAAGCAGTGACAGAGA registered a TetR repression strength of 0.432.

As to TCCCTGCAAGTGGAAGAGA, the TetR repression strength worked out at 0.276.

TCCCGGACAGTTGGAGAGA had a TetR repression strength of 0.299.

As for TCCCTATAAGTCATTGAGA, the TetR repression strength was determined as 0.498.

Turning to TCCCTCTGAGTGCTCGAGA, the TetR repression strength stood at 0.315.

The sequence TCCCGTTTAGTGTTTGAGA displayed a TetR repression strength of 0.0592.

In turn, TCCCTCTAAGTTGATGAGA had a TetR repression strength of 0.795.

In turn, TCCCAATCAGTGTCAGAGA gave a TetR repression strength of 0.335.

Consider TCCCTACCAGTGATCGAGA, for which the TetR repression strength was found to be 0.593.

Take TCCCGCTAAGTGATAGAGA: the TetR repression strength stood at 0.69.

As for TCCCAGTGAGTCCATGAGA, the TetR repression strength was found to be 0.163.

In turn, TCCCTGTCAGTCATAGAGA returned a TetR repression strength of 0.617.

In turn, TCCCTAAGAGTGATGGAGA displayed a TetR repression strength of 0.243.

The sequence TCCCGATAAGTTTACGAGA gave a TetR repression strength of 0.495.

Consider TCCCGTTCAGTGATAGAGA, for which the TetR repression strength came out at 0.819.

For TCCCAGCAAGTATGCGAGA, the TetR repression strength worked out at 0.282.

The sequence TCCCGGGCAGTAATCGAGA displayed a TetR repression strength of 0.121.

Take TCCCACCGAGTAGGCGAGA: the TetR repression strength is 0.166.

In the case of TCCCGATGAGTTAAGGAGA, the TetR repression strength is 0.797.

TCCCGCATAGTAGGTGAGA: the TetR repression strength turned out to be 0.317.

TCCCAGTAAGTCGGGGAGA displayed a TetR repression strength of 0.698.

TCCCGCTCAGTGTTAGAGA: the TetR repression strength was 0.433.

As for TCCCCCACAGTTATAGAGA, the TetR repression strength was found to be 0.524.

For the sequence TCCCGGATAGTGATCGAGA, the TetR repression strength stood at 0.33.

In turn, TCCCGAGCAGTTATAGAGA showed a TetR repression strength of 0.686.

TCCCTATCAGTGAAAGAGA returned a TetR repression strength of 0.784.

TCCCCTTAAGTGGTAGAGA registered a TetR repression strength of 0.201.

TCCCACCCAGTGGTAGAGA displayed a TetR repression strength of 0.357.

As for TCCCCGAAAGTGACCGAGA, the TetR repression strength is 1.21.

The sequence TCCCCGGAAGTCTAGGAGA yielded a TetR repression strength of 0.113.

In turn, TCCCTGTTAGTTAGAGAGA displayed a TetR repression strength of 0.452.

In turn, TCCCCCGGAGTAGAGGAGA returned a TetR repression strength of 0.187.

In turn, TCCCTTCAAGTCATTGAGA returned a TetR repression strength of 0.0199.

With TCCCTTTCAGTGAGTGAGA, the TetR repression strength is 0.488.

For TCCCGGGCAGTCGTGGAGA, the TetR repression strength came out at 0.285.

TCCCAGCCAGTTTTGGAGA: the TetR repression strength turned out to be 0.298.

TCCCCTTCAGTGGAGGAGA came in with a TetR repression strength of 0.65.

TCCCGTGCAGTAATCGAGA had a TetR repression strength of 0.749.

With TCCCTCTCAGTTCGTGAGA, the TetR repression strength is 0.181.

For TCCCGGGGAGTGCAGGAGA, the TetR repression strength turned out to be 0.176.

TCCCGTCGAGTTAGTGAGA registered a TetR repression strength of 0.366.

As for TCCCGGTCAGTCTGTGAGA, the TetR repression strength worked out at 0.287.

The sequence TCCCGGGGAGTGTTAGAGA returned a TetR repression strength of 0.247.

With TCCCAAATAGTGCTTGAGA, the TetR repression strength worked out at 0.

The sequence TCCCTGCGAGTGGAGGAGA displayed a TetR repression strength of 1.08.

Sequence TCCCCGTTAGTGTCGGAGA gave a TetR repression strength of 0.137.

Sequence TCCCGACAAGTTATCGAGA had a TetR repression strength of 0.226.

Turning to TCCCCTCAAGTCGAGGAGA, the TetR repression strength amounted to 0.125.

On to TCCCGAGTAGTCCTCGAGA, for which the TetR repression strength amounted to 0.207.

Turning to TCCCTTCAAGTGCGGGAGA, the TetR repression strength was 0.0975.

In turn, TCCCTGGTAGTACGAGAGA returned a TetR repression strength of 0.219.

Take TCCCGATGAGTGCTCGAGA: the TetR repression strength was determined as 0.361.

Sequence TCCCGAGGAGTTATAGAGA had a TetR repression strength of 0.326.

As to TCCCTCGAAGTGCGGGAGA, the TetR repression strength worked out at 0.25.

For the sequence TCCCTATCAGTCCCGGAGA, the TetR repression strength is 0.4.

TCCCGAAGAGTCTTAGAGA had a TetR repression strength of 0.279.

On to TCCCAATCAGTGGCAGAGA, for which the TetR repression strength turned out to be 0.433.

Sequence TCCCCGTGAGTCAGGGAGA showed a TetR repression strength of 0.152.

Sequence TCCCCAAGAGTCTTGGAGA displayed a TetR repression strength of 0.193.

In turn, TCCCGGGTAGTTAATGAGA registered a TetR repression strength of 1.

Regarding TCCCCTCGAGTGTTTGAGA, the TetR repression strength was determined as 0.92.

TCCCTGATAGTGCTCGAGA came in with a TetR repression strength of 0.215.

As to TCCCGAACAGTGTGTGAGA, the TetR repression strength is 0.161.

TCCCCTTCAGTTACTGAGA came in with a TetR repression strength of 0.28.

In turn, TCCCTGTGAGTTGGGGAGA returned a TetR repression strength of 0.189.

In turn, TCCCTATTAGTGACTGAGA registered a TetR repression strength of 0.345.

The sequence TCCCGCTAAGTTTCTGAGA registered a TetR repression strength of 0.393.

On to TCCCTAGGAGTTAGGGAGA, for which the TetR repression strength came out at 0.979.

Sequence TCCCAGGCAGTCCGTGAGA displayed a TetR repression strength of 0.2.

(Values after a collection of fitness landscapes (doi:10.1038/s41467-024-54723-y).)
